In PubChem BioAssay (EPA / NIEHS):
Inconclusive results are not listed. The source made the active and inactive calls. The calls were made as follows: active = hit-call score of the fitted dose curve at least 0.9, where 1 is the maximum; inconclusive = response in the unintended direction; inactive = score below 0.9.

What was measured:
[1] = TOX21_p53_BLA_p2_viability: Viability Assessment in the Tox21 HCT-116 p53 Agonism Beta-lactamase Assay, Phase 2 (AID 2283591);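 also: compound exposure lasted 16 h at 37 °C; actives lower the ATP signal meaning cytotoxicity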
How it was run: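 Cytotoxicity readout: CellTiter-Glo ATP luminescence, 30 min at room temperature, after the beta-lactamase read. Cells were HCT116 exposed 16 h at 37C to compounds pin-transferred at 217-fold dilution from DMSO stocks.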

[2] = biological target: Cellular tumor antigen p53 (Homo sapiens) (UniProt P04637); assay: TOX21_p53_BLA_p2_ratio: Tox21 HCT-116 p53 Agonism Beta-lactamase Assay, Ratio, Phase 2 (AID 2283592)
How it was run: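 HCT-116 cells with p53-responsive beta-lactamase reporter, 4000 cells/well, preincubated 5 h, then compound in DMSO (217-fold dilution) for 16 h at 37C. CCF4-AM substrate 2 h at room temperature; 460/530 nm emission ratio fitted upward versus DMSO.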

[3] = TOX21_p53_BLA_p3_viability: Viability Assessment in the Tox21 HCT-116 p53 Agonism Beta-lactamase Assay, Phase 3 (AID 2283593);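 also: cells exposed to compound for 16 h before reading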
How it was run: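 Cellular ATP was quantified by CellTiter-Glo luminescence, read after 30 min at room temperature. Beforehand, HCT116 cells (4000/well) received compound 5 h post-seeding, 217-fold diluted from DMSO, then incubated 16 h at 37C.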

[4] = biological target: Cellular tumor antigen p53 (Homo sapiens) (UniProt P04637); assay: TOX21_p53_BLA_p3_ratio: Tox21 HCT-116 p53 Agonism Beta-lactamase Assay, Ratio, Phase 3 (AID 2283596)
How it was run: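 HCT116 p53-bla cells (4000/well) given compound in DMSO (217-fold dilution) after 5 h, incubated 16 h at 37C. CCF4-AM substrate 2 h at room temperature; 460/530 nm emission ratio, gain fitted against DMSO.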

[5] = TOX21_p53_BLA_p4_viability: Viability Assessment in the Tox21 HCT-116 p53 Agonism Beta-lactamase Assay, Phase 4 (AID 2283597);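 also: hits lower the luminescence signal meaning cytotoxicity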
How it was run: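 HCT-116 p53-bla cells, 4000/well, dosed after 5 h attachment and incubated 16 h at 37 °C, 5% CO2. Viability from CellTiter-Glo ATP luminescence after 30 min at room temperature, taken after the beta-lactamase read; loss of signal indicates cytotoxicity.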

[6] = ATG_XTT_Cytotoxicity: Cytotoxicity Assessment in the Attagene TRANS-FACTORIAL HepG2 Assay (AID 2283584);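 as to AC50: XTT signal for cell number as viability in transfected HepG2 cells; cells exposed to compound for 24 h before reading; active means loss of viability signal versus DMSO baseline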
How it was run: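 HepG2 cells transiently transfected with GAL4-UAS multiple reporter units, dosed 24 h; cytotoxicity read by XTT as loss of signal versus DMSO baseline.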

Measured: AC50

Chain of Cellular tumor antigen p53 (Homo sapiens) (P04637 whole entry, looked up): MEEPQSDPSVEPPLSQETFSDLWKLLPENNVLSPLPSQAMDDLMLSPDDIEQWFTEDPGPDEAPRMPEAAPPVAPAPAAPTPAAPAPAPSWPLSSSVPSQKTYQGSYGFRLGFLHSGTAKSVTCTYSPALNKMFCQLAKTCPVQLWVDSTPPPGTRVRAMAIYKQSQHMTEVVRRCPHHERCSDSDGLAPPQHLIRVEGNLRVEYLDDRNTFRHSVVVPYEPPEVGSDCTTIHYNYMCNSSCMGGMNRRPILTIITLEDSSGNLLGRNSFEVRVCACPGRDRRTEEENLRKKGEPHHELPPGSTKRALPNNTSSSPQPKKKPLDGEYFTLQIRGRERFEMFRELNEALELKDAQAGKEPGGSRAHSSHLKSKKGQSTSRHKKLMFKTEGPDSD

O=S(=O)(O)c1cc(S(=O)(=O)O)c2c(N=Nc3ccccc3)c(O)ccc2c1
not listed: [6]
inactive: all other assays above

CC(=O)CCC=C(C)CCC=C(C)C
inactive: [6] | [2] | [4]

C=CC(=O)OCCCCCC
inactive: [6] | [3] | [4]

C=CC(C)CCCC(C)(C)O (stereo not given)
inactive: [6] | [3] | [5]

CC1=CC[C@@H]2C[C@H]1C2(C)C
inactive: [6] | [3] | [5]

CCCO[Si](OCCC)(OCCC)OCCC
inactive: [6] | [3] | [5]

CCCCCCCCOC(C)=O
inactive: [6] | [2] | [4] | [5]

CC(C)(O)CCc1ccccc1
inactive: [6] | [2] | [4]

CCCCCCCCCCCCOCCOS(=O)(=O)O
active: [6] 154 µM
inactive: [3]

CCC(C)(C)C1CCC(=O)CC1
inactive: [1] | [2] | [3] | [4]

CC1(C)CC(=O)CC(C)(C)N1
inactive: [6] | [2] | [4] | [5]

CCCc1ccc(N)cc1
inactive: [6] | [2] | [4]

CC1=CCC(C(C)C)=CC1
inactive: [3] | [4]

O=C(C=Cc1ccccc1)OCCCc1ccccc1
inactive: [1] | [3] | [4] | [5]

O=C(O)c1ccco1
inactive: [2] | [3] | [4]

CC1=CC(C)C(C=O)C(C)C1 (stereo not given) (tested in a mixture with another compound)
inactive: [2]

[O-]/[N+](=N\O)c1ccccc1
not listed: [6]
inactive: all other assays above

CC1=CCC(C(C)(C)O)CC1 (stereo not given)
not listed: [6]
inactive: all other assays above
